This is an account of results in publication PMC9911399, “Two distinct binding modes provide the RNA-binding protein RbFox with extraordinary sequence specificity”.

Changes are numbered by the printed parent chain; changes in the protein carry UniProt numbers. Over roughly 16,000 sequences, “ka relative to ugcaugu” has its median near 0.0091; the highest 2% begin near 0.032. For the sample, the highest values were picked, then their nearest neighbours and some sequences at random.

First the molecules themselves.
T1: RBFOX1 RRM (Homo sapiens, UniProt Q9NWB1 109-208)
T1 sequence: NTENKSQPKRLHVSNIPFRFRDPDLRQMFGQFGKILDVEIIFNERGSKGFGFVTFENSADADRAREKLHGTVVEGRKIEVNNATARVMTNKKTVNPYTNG

B1: GGGACGU (DNA:RNA)
RNA: GGGAGACCGGAAUUCAGAUUGUCCGGGACGUUUAAAUCCCGUCGUAGCCACCA
DNA 1: CAATCTGAATTCCGGTCTCCC
DNA 2: TGGTGGCTACGACGGGATT
B2: CGGGUGC (DNA:RNA)
RNA: B1 RNA with G25C, A28G, C29U, U31C
DNA 1: CAATCTGAATTCCGGTCTCCC
DNA 2: TGGTGGCTACGACGGGATT
B3: GGGUGCU (DNA:RNA)
RNA: B1 RNA with A28U, C29G, G30C
DNA 1: CAATCTGAATTCCGGTCTCCC
DNA 2: TGGTGGCTACGACGGGATT
B4: AGGGUGC (DNA:RNA)
RNA: B1 RNA with G25A, A28G, C29U, U31C
DNA 1: CAATCTGAATTCCGGTCTCCC
DNA 2: TGGTGGCTACGACGGGATT
B5: CCGGUGC (DNA:RNA)
RNA: B1 RNA with G25C, G26C, A28G, C29U, U31C
DNA 1: CAATCTGAATTCCGGTCTCCC
DNA 2: TGGTGGCTACGACGGGATT
B6: GGGGUGC (DNA:RNA)
RNA: B1 RNA with A28G, C29U, U31C
DNA 1: CAATCTGAATTCCGGTCTCCC
DNA 2: TGGTGGCTACGACGGGATT
B7: GGGUGCG (DNA:RNA)
RNA: B1 RNA with A28U, C29G, G30C, U31G
DNA 1: CAATCTGAATTCCGGTCTCCC
DNA 2: TGGTGGCTACGACGGGATT
B8: AGUCCCC (DNA:RNA)
RNA: B1 RNA with G25A, G27U, A28C, G30C, U31C
DNA 1: CAATCTGAATTCCGGTCTCCC
DNA 2: TGGTGGCTACGACGGGATT
B9: CUUCGCU (DNA:RNA)
RNA: B1 RNA with G25C, G26U, G27U, A28C, C29G, G30C
DNA 1: CAATCTGAATTCCGGTCTCCC
DNA 2: TGGTGGCTACGACGGGATT
B10: GCGUUAG (DNA:RNA)
RNA: B1 RNA with G26C, A28U, C29U, G30A, U31G
DNA 1: CAATCTGAATTCCGGTCTCCC
DNA 2: TGGTGGCTACGACGGGATT
B11: CUUGGGA (DNA:RNA)
RNA: B1 RNA with G25C, G26U, G27U, A28G, C29G, U31A
DNA 1: CAATCTGAATTCCGGTCTCCC
DNA 2: TGGTGGCTACGACGGGATT
B12: UUGUUGC (DNA:RNA)
RNA: B1 RNA with G25U, G26U, A28U, C29U, U31C
DNA 1: CAATCTGAATTCCGGTCTCCC
DNA 2: TGGTGGCTACGACGGGATT
B13: UCCUUGC (DNA:RNA)
RNA: B1 RNA with G25U, G26C, G27C, A28U, C29U, U31C
DNA 1: CAATCTGAATTCCGGTCTCCC
DNA 2: TGGTGGCTACGACGGGATT
B14: CUGCUUG (DNA:RNA)
RNA: B1 RNA with G25C, G26U, A28C, C29U, G30U, U31G
DNA 1: CAATCTGAATTCCGGTCTCCC
DNA 2: TGGTGGCTACGACGGGATT
B15: UGCUUUU (DNA:RNA)
RNA: B1 RNA with G25U, G27C, A28U, C29U, G30U
DNA 1: CAATCTGAATTCCGGTCTCCC
DNA 2: TGGTGGCTACGACGGGATT
B16: CUGCUGC (DNA:RNA)
RNA: B1 RNA with G25C, G26U, A28C, C29U, U31C
DNA 1: CAATCTGAATTCCGGTCTCCC
DNA 2: TGGTGGCTACGACGGGATT
B17: GUGCUAG (DNA:RNA)
RNA: B1 RNA with G26U, A28C, C29U, G30A, U31G
DNA 1: CAATCTGAATTCCGGTCTCCC
DNA 2: TGGTGGCTACGACGGGATT
B18: UGCUUUG (DNA:RNA)
RNA: B1 RNA with G25U, G27C, A28U, C29U, G30U, U31G
DNA 1: CAATCTGAATTCCGGTCTCCC
DNA 2: TGGTGGCTACGACGGGATT
B19: UUGUUAG (DNA:RNA)
RNA: B1 RNA with G25U, G26U, A28U, C29U, G30A, U31G
DNA 1: CAATCTGAATTCCGGTCTCCC
DNA 2: TGGTGGCTACGACGGGATT
B20: UUGCUAG (DNA:RNA)
RNA: B1 RNA with G25U, G26U, A28C, C29U, G30A, U31G
DNA 1: CAATCTGAATTCCGGTCTCCC
DNA 2: TGGTGGCTACGACGGGATT
B21: UUGCUUG (DNA:RNA)
RNA: B1 RNA with G25U, G26U, A28C, C29U, G30U, U31G
DNA 1: CAATCTGAATTCCGGTCTCCC
DNA 2: TGGTGGCTACGACGGGATT
B22: UGCUGCU (DNA:RNA)
RNA: B1 RNA with G25U, G27C, A28U, C29G, G30C
DNA 1: CAATCTGAATTCCGGTCTCCC
DNA 2: TGGTGGCTACGACGGGATT
B23: CCCCUGC (DNA:RNA)
RNA: B1 RNA with G25C, G26C, G27C, A28C, C29U, U31C
DNA 1: CAATCTGAATTCCGGTCTCCC
DNA 2: TGGTGGCTACGACGGGATT

This test concerns the target T1, RBFOX1 RRM. In words: EMSA; HiTS-Eq, 1 nM pool, 10 min; buffer printed only for the single-RNA assays: 10 mM Tris pH 7.5, 150 mM NaCl, 3.4 mM EDTA, 0.001% NP-40, 30 C. The settings on record: tags: His6 N-terminal (pET28a); label: 5' 32P. In short, it runs like this:
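A pool of RNA with 7 randomized nucleotides, 5′-radiolabelled and with DNA-annealed flanks, was equilibrated at 1 nM for 10 min in 50 µL with purified RbFox RRM, wild type or mutant, across increasing protein concentrations. Free RNA was separated by 8% native PAGE, excised, reverse-transcribed, barcoded by PCR and sequenced. Relative association constants were obtained from read-count changes of each RNA species versus the control reaction and normalised to the cognate motif.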
In general terms: Mobility shift assays separate free from complexed probe on a gel.
Regarding B1, the binding signal was 0.0238 KA relative to UGCAUGU. Take B2: the binding signal was 0.0369 KA relative to UGCAUGU. For the molecule B3, the binding signal is 0.0276 KA relative to UGCAUGU.

B4: the binding signal was 0.0198 KA relative to UGCAUGU. For B5, the binding signal was 0.0149 KA relative to UGCAUGU. On to B6, for which the binding signal was 0.0467 KA relative to UGCAUGU. On to B7, for which the binding signal was 0.023 KA relative to UGCAUGU.

Turning to B8, the binding signal is 0.0101 KA relative to UGCAUGU. For the molecule B9, the binding signal was 0.0136 KA relative to UGCAUGU. Take B10: the binding signal was 0.0109 KA relative to UGCAUGU. For B11, the binding signal is 0.00252 KA relative to UGCAUGU. Regarding B12, the binding signal was 0.0249 KA relative to UGCAUGU. The result for B13 reads 0.0155 KA relative to UGCAUGU; that for B14, 0.0459 KA relative to UGCAUGU; that for B15, 0.0211 KA relative to UGCAUGU. Consider B16, for which the binding signal is 0.0217 KA relative to UGCAUGU.

Turning to B17, the binding signal was 0.0307 KA relative to UGCAUGU. Turning to B18, the binding signal was 0.0377 KA relative to UGCAUGU. As for B19, the binding signal was 0.0257 KA relative to UGCAUGU. For B20, the binding signal is 0.0399 KA relative to UGCAUGU. With B21, the binding signal is 0.0749 KA relative to UGCAUGU. With B22, the binding signal was 0.0249 KA relative to UGCAUGU. To B23 belongs 0.00603 KA relative to UGCAUGU.
